Test results from PubChem BioAssay AID1619 (SRMLSC, 2009).
About 830 (0.38%) of roughly 220,000 compounds were called active.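 Rule for the calls: active = compound inhibiting the enzyme by more than half at any dose during confirmatory dose-response retesting; inconclusive = strong single-dose inhibitors picked by rank but not retested; inactive = the rest.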 These entries were drawn from the full list. Entries with a potency or affinity are not part of this list.

Biological target: Leucine aminopeptidase (Plasmodium falciparum (isolate 3D7)) (UniProt Q8IL11)
Assay: P. falciparum M17LAP inhibitors, primary screen, biochemical, fluorogenic H-Leu-NHMec substrate, 1536-well (AID 1619);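 note: plate controls were full reaction with DMSO carrier for no effect and no enzyme background for full effect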
Conditions: recombinant M17LAP, H-Leu-NHMec fluorogenic kinetic assay; at 30 µM; active compounds read high

Sequence of Leucine aminopeptidase (Plasmodium falciparum (isolate 3D7)) (Q8IL11 whole entry, looked up): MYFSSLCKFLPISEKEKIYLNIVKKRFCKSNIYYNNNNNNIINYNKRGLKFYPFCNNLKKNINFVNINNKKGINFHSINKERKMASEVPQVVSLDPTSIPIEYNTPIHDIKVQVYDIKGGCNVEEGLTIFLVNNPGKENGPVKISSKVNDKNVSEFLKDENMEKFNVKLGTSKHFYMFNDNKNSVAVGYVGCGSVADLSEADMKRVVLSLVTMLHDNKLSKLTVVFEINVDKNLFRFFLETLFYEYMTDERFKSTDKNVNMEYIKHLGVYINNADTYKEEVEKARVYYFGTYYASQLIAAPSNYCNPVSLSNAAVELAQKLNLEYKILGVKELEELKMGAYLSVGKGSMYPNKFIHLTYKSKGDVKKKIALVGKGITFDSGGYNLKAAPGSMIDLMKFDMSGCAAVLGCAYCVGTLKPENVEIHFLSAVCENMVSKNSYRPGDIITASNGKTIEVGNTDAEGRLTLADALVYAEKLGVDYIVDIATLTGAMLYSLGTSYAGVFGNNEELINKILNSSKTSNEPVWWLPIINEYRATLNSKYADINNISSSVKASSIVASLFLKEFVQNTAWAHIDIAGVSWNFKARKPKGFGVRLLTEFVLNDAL

inhibition, inactive:
CCOC(=O)c1cccnc1SCC(=O)Nc1ccc(C)cc1 3.41%
CSc1cccc(NC(=O)CSc2ncccc2C(=O)Oc2cccc([N+](=O)[O-])c2)c1 53%
CCN(C(=O)CSc1ncccc1C(=O)Oc1cccc([N+](=O)[O-])c1)c1cccc(C)c1 -2.44%
CCC(Sc1ncccc1C(=O)Oc1cccc([N+](=O)[O-])c1)C(=O)Nc1ccccc1OC (stereo unspecified) 46.5%
O=C(N1CCCCC1)N1CCCN(C(=O)N2CCCCC2)CC1 7.89%
O=C(COc1ccc2ccccc2c1)Nc1ccc(S(=O)(=O)N2CCCCCC2)cc1 -9.55%
O=C(Nc1nc(=O)c2ccccc2s1)c1ccccc1 6.62%
CC(=O)Cc1nsc(NC(=O)c2ccccc2)n1 9.29%
Cc1ccc(C(=O)Nc2nnc(C)s2)cc1 11.4%
Cc1ccc(C(=O)Nc2nccs2)cc1 2.76%
CC(C)CCC1(CCNC(=O)c2cccs2)CCOC(C)(C)C1 (stereo unspecified) 0.32%
Cc1ccc(S(=O)(=O)n2nc(-c3ccco3)nc2N)cc1 -3.51%
O=C(NCCSCc1ccccc1)c1cc(S(=O)(=O)N2CCOCC2)ccc1F 6.12%
CC(C(O)C12CC3CC(CC(C3)C1)C2)N1CCCCC1 (stereo unspecified) 9.11%
Cc1nn(-c2ccccc2)c(C)c1/C=C/C(=O)OC(C)C(=O)Nc1ncc(Cl)cc1Cl (stereo unspecified) -12.7%
Cc1cc(=O)n(CNC(=O)c2ccccc2)c(=S)[nH]1 -9.25%
Nc1cc(=O)[nH]c(SCC(=O)Nc2ccc3c(c2)CCC3)n1 53.8%
O=C(CSc1nccc(=O)[nH]1)Nc1ccc2c(c1)OCCO2 -0.7%
CC(C)Cc1c(O)nc(SCC(=O)Nc2ccc3c(c2)CCC3)[nH]c1=O 54.1%
O=C(CSc1nncs1)Nc1ccc2c(c1)OCCO2 23.5%
O=C(CSc1nc2ccccc2[nH]1)Nc1ccc2c(c1)CCC2 1.81%
CCC(C)c1c(O)nc(SCC(=O)Nc2ccccc2)[nH]c1=O (stereo unspecified) 25.4%
O=C(CSc1nc2ccc(Cl)cc2[nH]1)Nc1ccc2c(c1)CCC2 3.87%
Cn1cnnc1SCC(=O)Nc1ccc2c(c1)CCC2 42.8%
Cc1coc(C)c1C(=O)CC1(O)C(=O)Nc2cc(Cl)cc(Cl)c21 (stereo unspecified) -6.03%
Cc1ccc(S(=O)(=O)N(C)C)cc1NC(=O)COc1ccc(-c2nnco2)cc1 -1.3%
CC(NS(=O)(=O)c1ccc([N+](=O)[O-])cc1)C(=O)NN (stereo unspecified) 5.26%
O=C1NC(=S)N/C1=C/c1cccn1-c1ccc([N+](=O)[O-])cc1 -21%
COc1ccc(OC)c(/C=C/C(=O)OCC(=O)Nc2ccc(Cl)c(S(=O)(=O)N(C)C)c2)c1 5.28%
Cc1cc(C)n(C(=O)c2ccc(C)o2)n1 6.21%
Cc1ccc(S(=O)(=O)c2ccc(NN)cc2)cc1 20.8%
Cc1ccc(C2N(c3nccs3)C(=O)C3CCCN32)cc1 (stereo unspecified) -15.4%
Fc1ccc(COc2ccccc2C(=S)N2CCCC2)cc1 10.6%
CN(C)S(=O)(=O)c1ccc(C(=O)NCc2ccccn2)cc1 -3.48%
Cc1ccc(S(=O)(=O)NC(=O)Nc2cc(C)ccc2F)cc1 -4.66%
CC(=O)NS(=O)(=O)c1ccc(NS(=O)(=O)c2ccc(F)cc2)cc1 -13%
Cc1cc2c(cc1C)-c1c(ssc1=Nc1ccc(S(N)(=O)=O)cc1)C(C)(C)N2 -1.4%
CC(=O)NS(=O)(=O)c1ccc(N=c2ssc3c2-c2cc(C)ccc2NC3(C)C)cc1 55%
Cc1nn(-c2ccc(Cl)c(Cl)c2Cl)c(=O)c2ccccc12 -4.32%
N#CC(C#N)=Cc1ccc(OC(=O)c2ccccn2)cc1 15.9%
COc1cc2c(cc1OC)C1(Nc3c-2c(-c2ccccc2)nn3-c2ccccc2)C(=O)Nc2ccccc21 (stereo unspecified) 0.95%
O=C(COC(=O)c1cnccn1)Nc1ccc2c(c1)OCO2 13.5%
CCOc1ccc(CCNC(=O)CN(C)S(=O)(=O)c2ccc3c(c2)CCC(=O)N3)cc1OCC -8.18%
COC(=O)CN(Cc1ccccc1)S(=O)(=O)c1ccc(OC)c(OC)c1 -2.5%
O=S(=O)(c1cccs1)N1CCN(c2ncccn2)CC1 -7.79%
COc1ccc(C(=O)Nc2ccccc2N2CCOCC2)cc1[N+](=O)[O-] 7.12%
CCOC(=O)c1c(-c2cccs2)csc1NC(C)=O -14.7%
CCOC(=O)c1c(-c2cccs2)csc1NC(=O)CC(C)C 7.23%
Cc1ccc(OCCCN2C(=O)C(=O)c3cccc(C)c32)cc1 13.8%
OC1NC(=S)N(c2ccccc2)C1O (stereo unspecified) 8.92%
COc1ccc(C2NC(=S)N3C(c4ccc(OC)cc4)NC(=S)N23)cc1 (stereo unspecified) 34.8%
COc1cccc(CC(NC(C)=O)C(=O)NC2CCN(c3nnnn3-c3ccccc3)CC2)c1 (stereo unspecified) 5.55%
CN(CCC#N)CC(=O)Nc1ccc(NC(=O)CN(C)CCC#N)cc1 -4.87%
NC(=O)c1ccc(-c2ccccc2F)cc1 6.07%
O=S1(=O)N=C(Nc2ccc(O)c(CN3CCCCC3)c2)c2ccccc21 18.9%
CCOC(=O)c1c(NC(=O)CSc2nnc(C)c(=O)[nH]2)sc(C)c1C 11.9%
Cc1nnc(SCC(=O)Nc2sc3c(c2C(N)=O)CCCC3)[nH]c1=O 49.5%
CCOC(=O)c1c(NC(=O)CSc2nnc(C)s2)sc2c1CCCCC2 -4.03%
COC(=O)c1c(NC(=O)CSc2nnc(C)c(=O)[nH]2)sc(C)c1C 21.5%
Cc1ccc(C(=O)c2cn[nH]c2-c2ccccc2O)cc1 44.9%
CCOC(=O)C1(C(=O)OCC)C(c2ccccc2)CC(O)N1C(C)=O (stereo unspecified) 1.54%
